Rows were chosen to be rich in hits. Some 12% of all compounds tested hit in one or more screens of this group.
L3MBTL1 inh – L3MBTL1 (human) inhibition. Q9Y468. AlphaScreen L3MBTL1–H3K9me1 peptide binding. Potency, µM (highest dose often 57.1 µM), usual class: inhibitors. actives 0.66% (n = 230,000). AID 485360; also: nearly all actives have a fitted effect of over 60% in size
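Displacement of a biotinylated histone H3(1-15) peptide monomethylated at Lys9 (75 nM) from L3MBTL1 (50 nM) was measured by AlphaScreen after a 30 min room-temperature compound incubation; cefsulodin titration served as intraplate control.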
JMJD2A Tudor – blocks the human JMJD2A Tudor domain. O75164. AlphaScreen JMJD2A-Tudor / H3K4me3 peptide binding. Potency, µM (top dose mostly 114 µM), most hits filed as inhibitors. actives 4.4% (n = 390,000). AID 504339; also: nearly all actives have a fitted effect of over 50% in size
Target sequence (O75164 whole entry, looked up, the tested form may be a part): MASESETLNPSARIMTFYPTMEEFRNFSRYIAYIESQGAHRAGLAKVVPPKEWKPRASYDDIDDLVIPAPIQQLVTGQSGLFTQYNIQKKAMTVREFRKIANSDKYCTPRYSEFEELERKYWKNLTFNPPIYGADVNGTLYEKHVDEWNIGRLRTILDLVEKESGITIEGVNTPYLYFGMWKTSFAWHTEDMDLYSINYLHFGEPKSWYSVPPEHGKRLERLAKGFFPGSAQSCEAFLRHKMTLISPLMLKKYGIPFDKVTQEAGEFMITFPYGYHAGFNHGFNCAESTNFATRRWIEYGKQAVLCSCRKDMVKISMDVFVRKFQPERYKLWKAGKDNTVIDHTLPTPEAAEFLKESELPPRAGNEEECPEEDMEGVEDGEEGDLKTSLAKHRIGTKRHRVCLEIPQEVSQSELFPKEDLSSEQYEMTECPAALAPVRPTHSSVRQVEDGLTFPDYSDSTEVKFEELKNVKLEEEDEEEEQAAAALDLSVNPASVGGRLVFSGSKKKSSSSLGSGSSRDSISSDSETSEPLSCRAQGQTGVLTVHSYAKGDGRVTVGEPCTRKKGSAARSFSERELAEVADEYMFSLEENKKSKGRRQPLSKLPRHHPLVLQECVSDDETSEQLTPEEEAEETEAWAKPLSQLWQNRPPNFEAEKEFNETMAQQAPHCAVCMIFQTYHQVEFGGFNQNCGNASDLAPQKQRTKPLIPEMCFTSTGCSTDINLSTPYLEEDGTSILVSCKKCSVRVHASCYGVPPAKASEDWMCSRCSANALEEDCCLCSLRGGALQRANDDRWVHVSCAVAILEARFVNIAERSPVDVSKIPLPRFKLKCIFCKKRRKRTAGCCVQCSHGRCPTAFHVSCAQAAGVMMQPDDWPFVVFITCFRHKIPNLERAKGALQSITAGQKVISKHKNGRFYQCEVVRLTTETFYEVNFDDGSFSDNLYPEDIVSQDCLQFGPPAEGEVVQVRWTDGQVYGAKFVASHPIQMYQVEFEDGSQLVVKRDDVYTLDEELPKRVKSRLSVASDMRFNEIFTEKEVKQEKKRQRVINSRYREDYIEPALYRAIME
G9a inh – G9a (human) methyltransferase inhibition. G9a H3K9 monomethylation, AlphaScreen, 2 h. Potency, µM (series often up to 102 µM), hits mostly inhibitors. actives 8.8% (n = 350,000). Q96KQ7; also: nearly all actives have a fitted effect of over 75% in size
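Enzyme 20 nM + cpd, 15 min RT; add b-H3K9 pep 500 nM / SAM 20 uM; 2 h RT; anti-H3K9me1 Ab 0.5 ug/mL + SA donor / anti-rabbit acceptor beads 20 ug/mL each, 10 min; AlphaScreen read.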
BAZ2B block – inhibitors of human BAZ2B bromodomain; Q9UIF8; AlphaScreen BAZ2B-H3K14Ac peptide displacement; Potency, µM (titrated, usually from 114 µM), actives largely listed as inhibitors; actives 4.4% (n = 360,000); also: nearly all actives have a fitted effect of over 60% in size
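Protein-peptide AlphaScreen: BAZ2B 50 nM, b-H3K14Ac 50 nM, 1x PBS pH 7.4 + 0.01% Tween-20. Preincubation 30 min RT; cpd 30 min RT (top 110 uM); beads 20 min RT, light-protected.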
Sfp PPTase inh – inhibitors of Bacillus subtilis Sfp phosphopantetheinyl transferase. Q9F4F7. Biochemical Sfp PPTase activity, qHTS. Potency, µM, most hits filed as inhibitors. actives 3.5% (n = 310,000);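 also: the enzyme is Sfp with the accession as filed and its product quenches rhodamine fluorescence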
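After 15 min at room temperature with compound, 15 nM Sfp received 5 uM rhodamine-CoA plus 12.5 uM BHQ-2-ybbR (50 mM Hepes pH 7.6, 10 mM MgCl2). Rate came from the fluorescence difference over 30 min, ex 525/em 598 nm.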
HP1b binding inh – blocks HP1-beta chromodomain binding to methylated histone tails | P83916 | AlphaScreen HP1-beta / biotin-H3K9me3 peptide binding | Potency, µM (highest dose often 114 µM), most hits filed as inhibitors | actives 0.56% (n = 390,000); also: nearly all actives have a fitted effect of over 70% in size
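AlphaScreen: HP1-beta (50 nM) preformed 30 min with biotin-H3(1-18)K9me3 peptide (50 nM) in PBS pH 7.4, 0.01% Tween-20. Compound added for 30 min at RT, then streptavidin donor/nickel chelate acceptor beads (10 ug/mL) for 30 min.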
Numbers stand for hits; n = inactive; u = inconclusive; x = not tested or not shown; [ ] = dose if it differs, or a comment. Calls follow the shape of the dose curve; as a rule, active = well fitted curve in the direction sought with a large enough effect; inconclusive = small, poorly fitted or top-dose-only effect, or another doubt; inactive = no such curve, though single readings can be large; an effect the other way counts as inactive or inconclusive.

SMILES | L3MBTL1 inh | JMJD2A Tudor | G9a inh | BAZ2B block | Sfp PPTase inh | HP1b binding inh
Cc1nc(/C(=N/O)C(N)=O)cs1 | n | n[11.4 µM] | 13µM | 50µM | 56µM | n
Cc1oc(=O)c(NC(=O)c2ccccc2)cc1C(=O)c1ccccc1 | n | n | x | n | 16µM | n
O=C(CSc1nnc(-c2ccccn2)n1Cc1ccco1)c1ccc(Cl)cc1 | n | u | 39.8µM | u | n | n
CCn1ccc2cc(S(=O)(=O)N3CCC(C(=O)NCc4cccc(Cl)c4)CC3)ccc21 | x | n | n | n | x | n
Cc1ccc(NC(=O)CNCc2ccccc2)c(Br)c1 | x | n | n | n | n | n
NC(=O)c1c(NC(=O)Cn2nc(C(=O)O)c3ccccc3c2=O)sc2c1CCCC2 | n | n | n | n | n | n
COc1cc(-c2nc3ccccn3c2/N=C/c2ccc(F)cc2)ccc1O | x | u | 35µM | u | 50µM | u
Cc1ccc(CCNC(=O)c2ccc3c(c2)c(C)c(C)n3Cc2ccccc2)cc1 | x | n | n | n | x | n
CC(=O)c1ccc2noc(-c3cccc(C)c3)c2c1 | n | n | 18µM | n | n | n
Cc1ccc(S(=O)(=O)N2CCN(c3ccc([N+](=O)[O-])c(NCCN4CCOCC4)c3)CC2)cc1 | n | u | u | n | n | n
Cc1[nH][nH]c(=O)c1C(c1ccc(-c2cccc(C(=O)O)c2)o1)c1c(C)[nH][nH]c1=O | 25µM | 56µM | 18µM | 79µM | 16µM | u
COc1cc2[nH]c(=O)n(CCCC(=O)NCc3ccccc3)c(=O)c2cc1OC | x | n | n | n | x | n
CCc1c(C(=O)NNC(=S)Nc2ccc(S(=O)(=O)Nc3ncccn3)cc2)csc1C | x | n | 20µM | n | n | n
CCc1ccc2[nH]c(=O)c(CN(Cc3ccco3)C(=S)NCC3CCCO3)cc2c1 (centres undefined) | n | u | x | n | n | n
O=C(CN1CCCC1)Nc1ccc(Br)cc1 | n | 13µM | 4.5µM | 50µM | 50µM | u
CCc1cnc2c(c1SCC(=O)Nc1ccc(Cl)cc1)c(=O)n(C)c(=O)n2C | x | n | n | n | x | n
Cc1ccc(-c2nc(CCNC(=O)C(=O)Nc3ccc(C)c(C)c3)cs2)cc1 | x | n | n | n | x | n
CSc1cccc(NC(=S)N2CCC(N(C)C3CCCCC3)CC2)c1 | x | n | 50.1µM | n | n | n
CC(=O)c1ccc(N2CCN(C(=O)c3ccc4[nH]c(C)c(C)c4c3)CC2)cc1 | n | u | x | x | x | n
Cc1ccc(S(=O)(=O)Nc2nc(C)c(C(=O)Nc3ccccc3)s2)cc1 | n | n | u | n | n | n
COc1ccccc1-c1nc(C#N)c(N2CCN(Cc3ccccc3)CC2)o1 | x | u | u | 28µM | u | 14µM
COc1ccc(CN2CCN(C(C)C(=O)N(C)Cc3cccc(F)c3)CC2)cc1OC (centres undefined) | x | 4.47µM | 2µM | 17.8µM | u | u
CCN(CC)C(=O)CSc1nc2c(sc(=S)n2-c2ccccc2OC)c(=O)n1-c1ccccc1 | x | n | n | n | n | n
COc1ccc(N=Nc2c(C)[nH]c3ccccc23)cc1 | x | 50.1µM | x | x | x | u
Cc1ccsc1C(=O)Nc1nnc(-c2ccco2)o1 | n | n | n | 79µM | n | n
SMILES | L3MBTL1 inh | JMJD2A Tudor | G9a inh | BAZ2B block | Sfp PPTase inh | HP1b binding inh
O=C1c2oc3ccccc3c(=O)c2C(c2cccs2)N1CCCN1CCOCC1 (centres undefined) | n | n | 39.8µM | u | u | n
CC1CC1C(=O)Nc1nc(-c2ccccn2)cs1 (centres undefined) | x | 56µM | 8.9µM | u | 25µM | u
C=CCOC(=O)C1=C(C)Nc2[nH]c(=O)[nH]c(=O)c2C1c1cccc(OC)c1 (centres undefined) | n | x | n | n | n | x
C=CCC1Cc2c(cccc2[N+](=O)[O-])C(CC=C)N1 (centres undefined) | n | u | 50.1µM | u | n | n
CCCC(CCC)C(=O)Nc1cccc(-c2cn3cccnc3n2)c1 | x | n | n | n | x | n
CCN(C(=O)c1c(C)oc2ncnc(N3CCCCC3)c12)c1cc(C)ccc1C | x | n | n | n | x | n
CCC1CCCCN1C(=S)NC(=O)c1ccc([N+](=O)[O-])cc1 (centres undefined) | n | u | u | 71µM | n | n
C/C(CC(=O)NC12CC3CC(CC(C3)C1)C2)=N\NC(=O)c1cnccn1 | x | n | n | n | 50µM | n
O=[N+]([O-])c1cc(C(F)(F)F)cc([N+](=O)[O-])c1NCCCNc1ccc([N+](=O)[O-])c2cccnc12 | n | u | 3.5µM | n | n | n
CCOC(=O)C1CCN(C(=O)CCc2nc3sc4c(c3c(=O)[nH]2)CCCC4)CC1 | n | u | 50.1µM | u | x | n
Cc1nc2nc(CNC(=O)OC(C)(C)C)nn2c(C)c1CCC(=O)NCc1ccc(F)cc1 | x | n | n | n | x | n
C=CCn1c(C(C)NC(=O)c2cccs2)n[nH]c1=S (centres undefined) | n | 17.8µM | 15.8µM | n | n | n
O=c1c2c3c(sc2nc2n1CCCCC2)CCCCC3 | n | x | n | n | n | x
CCOC(=O)c1ccccc1NC(=O)Cn1c(-c2nonc2N)nc2ccccc21 | n | n | n | n | 28.2µM | n
COc1ccccc1OCC(=O)NCC(c1ccc(Cl)cc1)N1CCOCC1 (centres undefined) | x | n | n | n | x | n
CC(=O)Oc1cccc(N2C(=O)C3CC=CCC3C2=O)c1 (centres undefined) | x | n | n[12.7 µM] | n | n | n
COc1ccc(NC(=O)Nc2c(C)n(C)n(-c3ccccc3)c2=O)cc1 | n | n | n | n | n | n
CCOC(=O)C1=C(COC(=O)CCOc2cccc(C)c2)NC(=O)NC1C (centres undefined) | n | n | n | n | x | n
COCCN(C(=O)CSc1nc(N)cc(=O)[nH]1)c1c(N)n(Cc2ccccc2)c(=O)[nH]c1=O | n | n | 50.1µM | n | x | n
O=C(CCS(=O)(=O)c1nc(-c2ccc3c(c2)OCO3)cc(C(F)(F)F)n1)Nc1ccccc1C(F)(F)F | x | n | n | n | x | n
COC(=O)c1scc(-c2ccc(C)cc2)c1S(=O)(=O)N1CCN(c2ccc(OC)cc2)CC1 | x | u | 11µM | u | x | u
CCCN(CCC)C(=O)Cn1c(=O)n(-c2cccc(OC)c2)c(=O)c2c(C)c(C(=O)N(C)C)sc21 | x | n | n | n | x | n
CC(C)NC(=O)Cn1ccc2cc(S(=O)(=O)N3CCCCCC3)ccc21 | x | n | n | n | x | n
Cc1cccc(NC(=O)/C=C/c2ccc([N+](=O)[O-])s2)c1 | n | n | n | n | n | n
CCOC(=O)c1ccc(NC(=O)CC2C(=O)N(c3cccc(OC)c3)C(=O)N2Cc2cccnc2)cc1 (centres undefined) | x | n | n | n | x | n
CCN(CC)CC(=O)Nc1ccc2c(c1)N(C(=O)CN(CC)CC)c1ccccc1CC2 | x | n | 56.2µM | n | n | n
